Assay results: PubChem BioAssay
The source made the active and inactive calls. The rule behind the calls is not given here.

Biological target: Pantothenate synthetase (Mycobacterium tuberculosis (strain ATCC 25618 / H37Rv)) (UniProt P9WIL5)
Test: Recombinant Mtb pantothenate synthetase (PanC) inhibitors, coupled enzyme, confirmatory (AID 375);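 note: 0% = full reaction with vehicle and 100% = no enzyme background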
Conditions: coupled enzyme assay; at 10 µM, active compounds read high

Pantothenate synthetase (Mycobacterium tuberculosis (strain ATCC 25618 / H37Rv)), sequence (P9WIL5 whole entry, looked up): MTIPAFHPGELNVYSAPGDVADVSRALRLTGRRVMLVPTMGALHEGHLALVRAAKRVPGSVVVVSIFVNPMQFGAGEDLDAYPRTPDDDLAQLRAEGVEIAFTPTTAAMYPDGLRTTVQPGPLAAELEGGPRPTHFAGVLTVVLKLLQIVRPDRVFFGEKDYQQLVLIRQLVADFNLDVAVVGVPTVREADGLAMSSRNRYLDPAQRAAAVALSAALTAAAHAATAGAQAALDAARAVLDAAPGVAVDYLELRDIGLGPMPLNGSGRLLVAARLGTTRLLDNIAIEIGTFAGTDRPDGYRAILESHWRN

| Compound | inhibition |
| --- | --- |
| COc1ccc(-n2c(Cc3cccn3C)nnc2SCC(=O)Nc2ccccc2)cc1 | 0% (inactive) |
| Cc1ccc(NC(=O)Nc2ccc3c(c2)N(C)C(=O)CS3)nc1 | 5% (inactive) |
| CCOC(=O)Cn1c(CN2CCOCC2)nc2c1c(=O)[nH]c(=O)n2C | 0% (inactive) |
| Cc1occc1C(=O)Nc1ccccc1NC(=O)c1ccoc1C | 3% (inactive) |
| O=C(c1cccc(F)c1)N1CCc2ccccc21 | 0% (inactive) |
| O=C(Cn1c(=O)n(Cc2ccc3c(c2)OCO3)c(=O)c2ccccc21)N1CCCc2ccccc21 | 0% (inactive) |
| Cc1ccc2c(CNCc3ccco3)cc(=O)oc2c1 | 0% (inactive) |
| C=C(C)Cn1c(CCCNC(=O)C(C)(C)C)nc2ccccc21 | 0% (inactive) |
| CC(NC(=O)Nc1nccs1)(C(F)(F)F)C(F)(F)F | 5% (inactive) |
| O=C(CSc1ncnc2c1cnn2Cc1ccccc1)Nc1ccc2c(c1)OCCO2 | 5% (inactive) |
| CC(C)(C)c1cc(NS(=O)(=O)c2ccc3c(c2)OCCO3)on1 | 0% (inactive) |
| COc1cc(OC)cc(-c2nnc(Nc3nc4c(F)cccc4s3)o2)c1 | 12% (inactive) |
| COC(=O)Cn1cnc2c(nnn2-c2ccc(C)cc2)c1=O | 0% (inactive) |
| Cn1nnnc1SCC1=C(C(=O)O)N2C(=O)[C@@H](NC(=O)[C@H](O)c3ccccc3)[C@H]2SC1 | 0% (inactive) |
| N#CC1=C(N)C(C#N)(C#N)[C@H](c2ccsc2)[C@H]2COCC=C12 | 0% (inactive) |
| O=C(C1CCN(S(=O)(=O)Cc2ccccc2)CC1)N1CCN(c2ncccn2)CC1 | 0% (inactive) |
| Cc1cc(O)c(C2(C(F)(F)F)NCCNC2=O)cc1C (centres undefined) | 5% (inactive) |
| Cc1ccc(C)n1-n1c(C)nc2sc(-c3ccccc3)cc2c1=O | 0% (inactive) |
| Clc1ccc(Cl)c(-c2nn3c(COc4ccccc4)nnc3s2)c1 | 4% (inactive) |
| CSc1ccccc1NC(=O)C1CCCO1 (centres undefined) | 7% (inactive) |

| Compound | inhibition |
| --- | --- |
| Cc1cc(NS(=O)(=O)c2ccc(NC(=O)C(C)N3C(=O)c4ccccc4C3=O)cc2)nc(C)n1 (centres undefined) | 1% (inactive) |
| COc1ccc(C(=O)CSc2nnc(C3CCCCC3)n2N)c(OC)c1 | 0% (inactive) |
| O=C(NC1(C(F)(F)F)C(=O)Nc2c1c(=O)[nH]c(=O)n2Cc1ccco1)C1CCCCC1 (centres undefined) | 0% (inactive) |
| Cc1cc(=O)n(-c2ccc3ccccc3n2)[nH]1 | 6% (inactive) |
| COCCNC(=O)c1ccc(CS(=O)(=O)c2ccc(OC)cc2)o1 | 0% (inactive) |
| CCCCOc1ccc(N(CC(=O)NC2CCCC2)C(=O)CCC(=O)Nc2ccccn2)cc1 | 0% (inactive) |
| COc1ccccc1NC(=O)C1=C(C)Nc2nnnn2C1c1ccccc1OC (centres undefined) | 2% (inactive) |
| CCCC(=O)Nc1ccc(C(=O)O)cc1NC(=O)CCC | 0% (inactive) |
| Cc1nn(C)c(C)c1CN(C)C(=O)c1cc2nc(-c3ccco3)cc(C(F)(F)F)n2n1 | 0% (inactive) |
| O=c1[nH]c2cc3c(cc2cc1C(c1nnnn1Cc1ccccc1)N1CCCc2ccccc21)OCO3 (centres undefined) | 1% (inactive) |
| O=C(CCSc1nc(-c2ccco2)cc(C(F)(F)F)n1)NCCc1ccccc1 | 1% (inactive) |
| CCOC(=O)NC(=O)CSc1nnc(C)s1 | 4% (inactive) |
| O=C(CSc1nc2cc(Cl)ccc2s1)N1CCN(C(=O)c2ccco2)CC1 | 9% (inactive) |
| COc1ccc(S(=O)(=O)Cc2ccc(C(=O)N3CCOCC3)o2)cc1 | 7% (inactive) |
| O=C(CS(=O)(=O)c1cn(Cc2ccc(F)cc2)c2ccccc12)N1CCCCC1 | 0% (inactive) |
| CCN1C(=O)/C(=C/N2CCc3ccccc32)SC1=S | 0% (inactive) |
| COc1cc(OC)cc(-c2nc3cc(C)ccc3o2)c1 | 3% (inactive) |
| Cc1ccc(N=Cc2ccc(O)cc2O)cc1F | 0% (inactive) |
| CCc1c(C)nc(N)n2c(SCC(=O)N3CCCc4ccccc43)nnc12 | 2% (inactive) |
